The results in this text go back to PubChem BioAssay (NCI).

The panel holds about 79,000 compounds, 15% with a hit somewhere; the sample as a whole holds those more often. Values without a mark were called inactive. Cut-off read from the data, not from the text of the source: active = growth inhibition above about 70%; inactive = the rest. Where a SMILES comes first, the peptide text is derived from it. The star is where a group is joined. Cbz = O=C(OCc1ccccc1)*

This experiment in a line: NCI Yeast Anticancer Drug Screen. Data for the cln2 rad14 strain (AID 165).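 Note: 0% = growth equal to vehicle treated cultures.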 The settings on record: S. cerevisiae cln2 rad14 strain, at 50.0 µM, stronger effect = higher value. Summed up:
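Yeast carrying cln2 and rad14 alterations (cell cycle control and DNA damage repair) were exposed to compounds. Growth inhibition was measured against vehicle-treated controls.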
As for `CC(C)(CS(C)(=O)=O)C(=O)O`, the growth inhibition was -7.55%.

With `COC(=O)C(CO)NC(=O)C(CO)NC(=O)OCc1ccccc1` (stereo not drawn) (Cbz-Ser-Ser-OMe; configuration not given here), the growth inhibition was 7.4%.

As to `O=C1O/C(=C(\Br)c2ccc([N+](=O)[O-])cc2)c2ccccc21`, the growth inhibition is 0.85%.

Regarding `CC(=O)OCC1OC(n2c(-c3ccc(C)cc3)cc(-c3ccccc3)c(C#N)c2=S)C(OC(C)=O)C(OC(C)=O)C1OC(C)=O` (stereo unspecified), the growth inhibition was -8.55%.

As for `Cc1ccc(C(=O)/C=C/c2ccc(N(C)C)cc2)cc1`, the growth inhibition was 30.9%.

`Clc1cc(Cl)c(Cl)c(Cl)c1Cl`: the growth inhibition was 12.8%.

Take `Cc1c(-c2ccccc2)[nH]c2ccc(Cl)cc2c1=O`: the growth inhibition was 2.8%.

Consider `CN(C)C(=O)C(c1ccccc1)P(=O)(c1ccccc1)c1ccccc1` (stereo unspecified), for which the growth inhibition is -26.6%.

For the compound `O=[N+]([O-])c1ccc(SC2=NCCCN2C2CCCCC2)c(Cl)c1`, the growth inhibition was 13.8%.

Turning to `C/C(=N\NC(=O)C1CCCO1)c1cccc2ccccc12` (stereo unspecified), the growth inhibition was 17%.

As to `COc1ccc(Sc2cccc(Cl)c2)c(C(=O)O)c1`, the growth inhibition was 3.8%.

Turning to `NC(=S)N/N=C\C(CC(O)C(O)CO)=N\NC(N)=S` (stereo unspecified), the growth inhibition was 8.7%.

As for `COC(=O)/C=C1/CC[C@H]2[C@@H]3CCC4=CC(=O)CC[C@]4(C)[C@H]3C(=O)C[C@]12C`, the growth inhibition is -28%.

With `CCCCCCC1N(C(C#N)c2ccccc2)CCCN1C(C#N)c1ccccc1` (stereo unspecified), the growth inhibition is 7.6%.

On to `CC(C)(C)n1nnnc1N`, for which the growth inhibition is -0.05%.

Turning to `C/C(=N/O)c1ccc(O)cc1O`, the growth inhibition was -8.6%.
